{
  "source": "PubChem BioAssay (NCATS)",
  "note": "Calls of active or inactive are those of the source. Entries that show only a call come without a potency. Calls come from the whole dose curve; as a rule, active = well fitted inhibition curve with a large enough effect; inconclusive = small, poorly fitted or top-dose-only effect; inactive = flat fitted curve, though single readings scatter.",
  "data": [
    {"test_system": "Nanoluciferase (engineered Oplophorus gracilirostris luciferase)", "test": "Primary Nanoluciferase (NLuc) qHTS assay for identification of artifact compounds. (AID 1845222)", "conditions": "NLuc-conditioned medium, Nano-Glo luminescence, 5 min; series mostly up to 54.1 µM", "from_the_text": "PI: Alexander Tropsha Ph.D.\nUNC Eshelman School of Pharmacy\nUniversity of North Carolina, Chapel Hill, North Carolina\nHits from high-throughput screening (HTS) of chemical libraries are often false positives due to their interference with the assay detection technology. In response to this problem, we generated the largest publicly available library of chemical liabilities and developed a free webtool to predict HTS artifacts, both of which are described herein. More specifically, we generated, curated, and integrated HTS datasets for thiol reactivity, redox activity, and luciferase (firefly and nano) activity. Using these curated datasets, we developed and validated several Quantitative Structure-Interference Relationship (QSIR) models to predict nuisance behavior. […] These models were employed for virtual profiling of the National Center for Advancing Translational Science's (NCATS) in-house library, and 256 compounds for each assay were selected for the experimental validation of nuisance behavior. The BA for these external predictions ranged from 58 to 78% for compounds within the applicability domains of the models. […] The models developed in this study, along with aggregation models previously developed by our group (SCAM Detective) were implemented in \"Liability Predictor,\" an online tool which may be used as part of chemical library design or for triaging HTS hits. Both the models and the curated datasets are publicly available at https://liability.mml.unc.edu/.\nSEQUENCE No. (e.g., 1, 2, 3, etc.); […] (e.g., Cells, Incubation, Reagent, etc.); VALUE; DESCRIPTION.\n1; Reagent; 2 uL; Nanoluciferase media.\n2; Compounds and control; 16 nL; Kalypsis pin tool (Wako USA) equipped with a 1536-well pin head.\n4; Reagent; 2 uL; Luciferase enzyme.\n6; Detection; Luminescence, ViewLux microplate reader.\nNOTES (numbers refer to Sequence numbers above)\n1. Medium was collected from the culture flasks of NLuc-expressing S16 cells (80% confluent) prior to cell plating, filtered through a 0.22um filter, and frozen at -20C prior to use. Media was diluted (1:55) and 2 uL was dispensed into all wells of a 1536-well assay plate (solid-bottom white plate; Greiner Bio One, Monroe, NC).\n2. A Wako Pin-tool (Wako Automation, Richmond, VA) was used to transfer 16 nL of compounds (consisting of 7-plates in qHTS format, final concentration range 18.3 nM to 114 uM) or control Cilnidipine (final concentration range 623 nM to 80 uM).\n3. 15 min. incubation at room temperature protected from light.\n4. 2 uL of NLuc substrate (1:100 in Nano-Glo luciferase buffer; Nano-Glo luminescence assay, Promega, Madison, WI) was dispensed for a final assay volume of 4 uL.\n5. Plates were centrifuged (121xg, 15 seconds) and incubated for 5 minutes.\n6. Samples were read for luminescence on a ViewLux CCD imager (PerkinElmer). Data were normalized to no-enzyme (0% activity) and no-inhibitor (DMSO; 100%) controls and the resulting percent inhibition data were fitted to a 4-parameter Hill equation using NCATS in-house software.", "values": [
      {"smiles": "Cc1cnc(CNC(=O)c2c(=O)c3ccc(N4CCCN(C)CC4)nc3n3c2sc2ccccc23)cn1", "activity, negative = inhibition": "4.41% [at 11.6 µM] (inactive)"},
      {"smiles": "Cc1ccc2c(c1)c1c(n2CCc2ccc(C)nc2)CCN(C)C1", "Potency": "inactive"},
      {"smiles": "CNC(=O)c1cc(Oc2ccc(NC(=O)Nc3ccc(Cl)c(C(F)(F)F)c3)c(F)c2)ccn1", "Potency": "inactive"},
      {"smiles": "CCc1cccc(CC)c1NC(=O)N1Cc2[nH]nc(NC(=O)c3ccc(N4CCN(C)CC4)cc3)c2C1", "Potency": "inactive"},
      {"smiles": "NC(=O)c1noc([C@H](CCCC2CCCCC2)CC(=O)NO)n1", "Potency": "inactive"},
      {"smiles": "CC(C)(OCc1nn(Cc2ccccc2)c2ccccc12)C(=O)O", "Potency": "inactive"},
      {"smiles": "CC1(COc2ccc3c(c2)ncn3-c2ccc3cccc(N4CCC(N)CC4)c3n2)COC1", "Potency": "inactive"},
      {"smiles": "Clc1ccc(C2(c3ccc(-c4cn[nH]c4)cc3)CCNCC2)cc1", "Potency": "inactive"},
      {"smiles": "CCNC(=O)c1noc(-c2cc(C(C)C)c(O)cc2O)c1-c1ccc(CN2CCOCC2)cc1", "Potency": "inactive"},
      {"smiles": "Cc1cccc2c1CC[C@H](CN1CCC(c3c(Cl)cccc3Cl)CC1)C[C@@H]2O", "Potency": "inactive"},
      {"smiles": "C[C@@]1(c2cc(-c3cncnc3)c(F)cc2F)CCSC(N)=N1", "Potency": "inactive"},
      {"smiles": "CN1CCC(COc2cnc(-c3cccc(Cn4nc(-c5cccc(C#N)c5)ccc4=O)c3)nc2)CC1", "Potency": "inactive"},
      {"smiles": "O=C(CO)N1CCC(c2[nH]nc(-c3ccc(Cl)cc3)c2-c2ccncn2)CC1", "Potency": "inactive"},
      {"smiles": "CCN1C[C@H](C)n2c(c(O)c3c(=O)n(Cc4ccc(F)c(Cl)c4)nc(C(=O)NC)c32)C1=O", "Potency": "inactive"},
      {"smiles": "CCC(=O)N1CCN(c2ccc(-n3c(=O)ccc4cnc5ccc(-c6cnc7ccccc7c6)cc5c43)cc2C(F)(F)F)CC1", "activity, negative = inhibition": "4.43% [at 11.6 µM] (inactive)"},
      {"smiles": "O=c1[nH]nc(OCCCc2ccc(Cl)cc2)c(NCc2cccnc2)c1Br", "Potency": "inactive"},
      {"smiles": "Cc1cc2c(cc1C1(c3ccc(C(=O)O)cn3)CC1)C(C)(C)CCC2(C)C", "Potency": "inactive"},
      {"smiles": "COc1ccc(-c2cc3nccn3c(Nc3ncccc3C(N)=O)n2)cc1OC", "Potency": "inactive"},
      {"smiles": "CC1CCN(c2cc(N3CCN(C)CC3)ccc2NC(=O)c2cc(C#N)c[nH]2)CC1", "Potency": "inactive"},
      {"smiles": "CN(C)c1nc(Cc2ccc(NC(=O)c3ccc(C(F)(F)F)cc3)cc2)nc(N(C)C)c1CC(=O)O", "Potency": "inactive"},
      {"smiles": "CCCCC(F)(F)[C@@]1(O)CC[C@H]2[C@H](CC(=O)[C@@H]2CCCCCCC(=O)O)O1", "Potency": "inactive"},
      {"smiles": "NC1(C(=O)N[C@@H](CCO)c2ccc(Cl)cc2)CCN(c2ncnc3[nH]ccc23)CC1", "Potency": "inactive"},
      {"smiles": "c1ccc(-c2oc3ncnc(NC[C@@H]4CCCO4)c3c2-c2ccccc2)cc1", "Potency": "inactive"},
      {"smiles": "O=C(Nc1cccc(C(F)(F)F)c1)Nc1cc(S(=O)(=O)NC2CC2)ccc1-c1ccsc1", "Potency": "inactive"},
      {"smiles": "COc1nccc(-c2c(-c3ccc(F)cc3)ncn2C2CCC(O)CC2)n1", "note": "(stereo not given)", "Potency": "inactive"},
      {"smiles": "O=C(O)CCNc1cc(N2CCc3ccccc3CC2)nc(-c2ccccn2)n1", "Potency": "inactive"},
      {"smiles": "CC1(C)CC(=O)c2c(C(F)(F)F)nn(-c3ccc(C(N)=O)c(NC4CCC(O)CC4)c3)c2C1", "note": "(stereo not given)", "Potency": "inactive"},
      {"smiles": "CNc1nc(Nc2ccc(C(=O)N3CCOCC3)cc2OC)ncc1Cl", "Potency": "inactive"},
      {"smiles": "C[C@@H]1CCO[C@H]2Cn3cc(C(=O)NCc4ccc(F)cc4F)c(=O)c(O)c3C(=O)N12", "Potency": "inactive"},
      {"smiles": "Nc1[nH]nc2nnc(-c3c(-c4ccccc4)nn4ccccc34)cc12", "Potency": "inactive"},
      {"smiles": "NC(=O)c1ccc(N(C(N)=O)c2c(F)cccc2F)nc1-c1ccc(F)cc1F", "Potency": "inactive"},
      {"smiles": "COC(=O)N1CCN(Cc2cccc(NC(=O)Nc3ccc(C)nc3)c2F)CC1", "Potency": "inactive"},
      {"smiles": "Cc1cnc(Nc2cccc(CN3CCOCC3)c2)nc1Nc1cccc(S(=O)(=O)NC(C)(C)C)c1", "Potency": "inactive"},
      {"smiles": "Cc1ccccc1C(=O)c1ccc(Nc2ccc(Br)cc2N)cc1Cl", "Potency": "inactive"},
      {"smiles": "Cc1nc2c([nH]1)CCN(C(=O)c1ccc(NC(=O)c3ccccc3-c3ccccc3)cc1)c1ccccc1-2", "Potency": "inactive"},
      {"smiles": "Cc1cc(C(C)Nc2ccccc2)c2nc(N3CCOCC3)cc(=O)n2c1", "note": "(stereo not given)", "Potency": "inactive"},
      {"smiles": "C[C@@H](NC(=O)c1ncnc(N)c1Cl)c1ncc(C(=O)Nc2cc(C(F)(F)F)c(Cl)cn2)s1", "Potency": "inactive"},
      {"smiles": "C=CC(=O)Nc1cccc(Sc2nc(Nc3ccc(N4CCN(C)CC4)cc3)ncc2Cl)c1", "Potency": "inactive"},
      {"smiles": "CNC1CCC(N(Cc2cccc(-c3ccncc3)c2)C(=O)c2sc3ccccc3c2Cl)CC1", "note": "(stereo not given)", "Potency": "inactive"},
      {"smiles": "COc1cc2nccc(Oc3ccc(NC(=O)Nc4cc(C)on4)c(Cl)c3)c2cc1OC", "Potency": "inactive"}
    ]}
  ]
}
